40 compounds from ChEMBL document CHEMBL1157539, “Thousands of chemical starting points for antimalarial lead identification” (Nature, 2010) can be followed below.

The assay concerns HepG2. Put plainly: GSK_TCMDC: Percent inhibition of human HepG2 cell line. Test compounds present at 10uM. The format is functional.
Consider `COc1ccccc1Nc1nc(C)cc(NCc2ccc(-n3ccnc3)cc2)n1`, for which the Inhibition was 5%.
As for `COc1ccc(C[C@H](N)C(=O)N[C@H]2[C@@H](O)[C@H](n3cnc4c(N(C)C)ncnc43)O[C@@H]2CO)cc1` [PUROMYCIN], the Inhibition is given as 99%.
The result for `COc1ccc(NC(=O)Nc2ccc(-c3ccccc3)cc2)cc1Cn1cnc(N2CCCNCC2)cc1=O.O=C(O)C(F)(F)F` reads 24%; that for `COc1ccc2nccc(NC(=O)N3CCC(NCCOc4cc(F)cc(F)c4)CC3)c2n1.O=C(O)C(=O)O`, 14%; that for `N#Cc1cnc(Nc2ccc(Oc3ccccc3)cc2)nc1Nc1cccc(S(N)(=O)=O)c1`, 74%.
The figure for `CC(=O)c1c(Nc2c(C)cc(C)cc2C)oc(C)cc1=O` is 7%; for `Cc1cccc2nc(-c3ccc(-c4ccc(CN5CCOCC5)cc4)cc3)[nH]c12.O=C(O)C(F)(F)F` it is 29%.
The result for `CC1c2cccc(O)c2CCN1CCc1ccc(Cl)c(Cl)c1.Cl` (stereo not given) reads 18%.
As to `CO/C(=C\C=C\c1cc2cc(Cl)c(Cl)cc2[nH]1)C(=O)NCCCN(C)CCN(C)c1ccccc1`, the Inhibition amounted to 38%.
Compound `O=C(Nc1ccc(-c2nc3ccccc3[nH]2)cc1)C1CCN(Cc2cccc(F)c2F)CC1` had an Inhibition of 23%.
`NC1=NC(c2ccccc2)(c2ccccc2)C(=O)N1CCCCc1ccccc1.O=CO` showed an Inhibition of 14%.
The figure for `O=C(/C=C/c1ccc(Cl)c(Cl)c1)NCCCCCN1CCC(NC(=O)Nc2cccc(C(F)(F)F)c2)CC1` is 61%.
`Cc1cc2c3c(N)nc(N)nc3ccc2n1C(C)C` showed an Inhibition of 70%.
For the compound `CC(CCCCOCCc1ccccc1)NCC(O)c1cc(Cl)c(N)c(Cl)c1` (stereo not given), the Inhibition is on record as 0%.
`CCCC(=O)c1cnc2c(Oc3cc(Cl)ncn3)cccc2c1Nc1ccccc1C` displayed an Inhibition of 6%.
The result for `CN(CCC1CCN(C(=O)/C=C/c2ccc(Cl)c(Cl)c2)CC1)C1CCC(c2c[nH]c3ccccc23)CC1` (stereo not given) reads 57%; that for `Br.Oc1ccc(CCNCCCCCCNCCCc2ccc(Cl)cc2)cc1O`, 13%; that for `CCOC(=O)c1c(NC(=O)c2ccccc2)sc2c(O)c(CN(CC)CC)ccc12.Cl`, 9%.
As for `Cc1cc(Nc2ccc(C)c(C)c2)n2nc(C)nc2n1`, the Inhibition is 10%.
The figure for `CCCc1cc(=O)[nH]c(-n2nc(C)cc2NC(=O)C(CC)c2ccccc2)n1` (stereo not given) is 41%.
The figure for `CC(=NNC(S)=NCCc1ccccc1)c1ccccn1` is 73%; for `COc1ccccc1-c1ccc2nnc(SCC(=O)Nc3ccc4c(c3)OCCO4)n2n1` it is 9%; for `Cl.NC(=O)c1cnc2cc(-c3ccoc3)ccc2c1Nc1ccc(NC(=O)Nc2ccccc2Cl)cc1` it is 39%.
In turn, `COc1cc(OC)cc(-c2nc3ccc(OCCN(C)C)c(C#N)c3[nH]2)c1` came in with an Inhibition of 4%.
The result for `CC1CN(CC(O)Cn2c3ccc(Br)cc3c3cc(Br)ccc32)CC(C)O1` (stereo not given) reads 0%.
The compound `O=C(CN1CCC2(CCC1=O)CC(=O)c1ccccc1O2)NCCN1CCOCC1` (stereo not given) yielded an Inhibition of 6%.
The figure for `COc1ccc2nccc([C@@H](O)CN3CCC(NC(=O)C(c4cc5ccccc5s4)N4CCN(c5ccccc5OC)CC4)CC3)c2c1` (stereo not given in full) is 21%; for `COc1ccc(Nc2nccc(NCC(O)c3cccc(C(F)(F)F)c3)n2)cc1` (stereo not given) it is 22%.
Regarding `COc1ccc(-c2ccc(NC(=O)c3cccc(C#N)c3)cc2)cc1CN1CCNCC1.O=C(O)C(F)(F)F`, the Inhibition was found to be 30%.
As for `CCCNCCc1ccc(NS(=O)(=O)c2cccc(-c3ccc(Cl)cc3)c2)cc1.Cl`, the Inhibition is listed as 36%.
The figure for `O=C(NC1CCCCN(Cc2ccccc2O)C1)c1cccc(Cl)c1.O=C(O)C(F)(F)F` (stereo not given) is 15%.
The result for `O=C(NCc1ccccc1)c1ccc(C(=O)NCC2CNCCO2)cc1.O=C(O)C(F)(F)F` (stereo not given) reads 4%; that for `CCCC(C)NC[C@@H](O)[C@H](Cc1ccccc1)NC(=O)c1cc(NCC)cc(N2CCCCS2(=O)=O)c1.Cl` (stereo not given in full), 0%.
Regarding `O=S(=O)(Nc1ccc(CCN2CCCCC2CCN2CCCC2)cc1)c1ccc(-c2ccccc2)cc1` (stereo not given), the Inhibition is reported as 18%.
The figure for `COc1cccc(-c2cnc(N)c(-c3nc4cc(Cl)c(F)cc4[nH]3)c2)c1` is 37%; for `N#Cc1ccccc1Sc1ccccc1C(=O)Nc1ccc2ccccc2n1` it is 0%.
As to `Cc1ccccc1Nc1nc(NCCCO)c2ccccc2n1.Cl`, the Inhibition worked out at 0%.
The result for `CN(C)c1ccc(/C=C2\S/C(=N\c3ccccc3)N(c3ccccc3)C2=O)cc1[N+](=O)[O-]` reads 9%.
The figure for `N#Cc1ccc(/C=C/C(=O)NCCCCCN2CCN(C(=O)Nc3ccc(Cl)c(C(F)(F)F)c3)CC2)cc1` is 42%.
The figure for `COc1ccc2c(=O)ccn(CCN3CCC(NCc4ccc5c(n4)NC(=O)CS5)CC3)c2c1.Cl` is 7%.

The term Inhibition denotes the share of the control response that was lost under treatment. Read a low Inhibition as little suppression.
